This is an account of results in PubChem BioAssay (EPA / NIEHS).

A structure can be active in one record and inactive in another. The source made the active and inactive calls. The calls were made as follows: active = hit-call score of the fitted dose curve at least 0.9, where 1 is the maximum; inactive = score below 0.9.

A short description of the test: BSK_3C_uPAR: BioMAP Diversity Plus: 3C Assay for Urokinase-type plasminogen activator receptor (uPAR) Biomarker Activity (AID 2282998). Particulars: BioMAP 3C HUVEC, uPAR biomarker ELISA; actives raise or lower the signal. The procedure:
BSK_3C is a cell-based, multiplexed-readout assay that uses umbilical vein endothelium, a human vascular primary cell, with measurements taken at 24 hours after chemical dosing in a 96-well plate.BSK_3CAR is an assay component measured in the BSK_3C assay. It measures uPAR antibody related to regulation of gene expression using ELISA technology.Data from the assay component BSK_3CAR was analyzed into 1 assay endpoint. This assay endpoint, BSK_3CAR, was analyzed with bidirectional fitting relative to DMSO as the negative control and baseline of activity. Using a type of binding reporter, gain or loss-of-signal activity can be used to understand changes in the signaling as they relate to the gene PLAUR. Furthermore, this assay endpoint can be referred to as a primary readout, because this assay has produced multiple assay endpoints where this one serves a signaling function. To generalize the intended target to other relatable targets, this assay endpoint is annotated to the cytokine intended target family, where the subfamily is plasmogen activator.
The levels of cell surface (or secreted, indicated by the prefix "s") biomarker endpoints were measured by ELISA. Overt cytotoxicity to cells in confluent adherent cultures (all systems other than the BT system) was assessed by measuring total protein levels using sulforhodamine B (SRB) staining in parallel cultures at the time of biomarker measurements, indicated as SRB endpoints. For proliferation assays for adherent cell types, individual cell types are cultured at sub-confluence and relative cell numbers quantified by SRB staining at time points optimized for each system (48 h: 3C and CASM3C systems; 72 h: BT and HDF3CGF systems; 96 h: SAg system). SRB was performed by staining cells with 0.1% SRB after fixation with 10% TCA and reading wells at 560 nm.Viability and proliferation of PBMC (T cells) was quantified by Alamar Blue reduction for the SAg and BT systems. For PBMC viability (referred to as PBMC Cytotoxicity within the assay endpoint names), cells were plated (75,000/well in a 96-well plate) and then chemical samples added for 1 h before addition of activators, SEB and TSST-1 (20 ng/mL final concentration each). Cells were incubated for 90 h. Then, Alamar Blue (20 uL/well) (Invitrogen, Cat DAL1100) was added for 6 h, and the plates were read with a fluorescence microplate reader at 546/580 nm (excitation/emission). For PBMC proliferation, cells were plated and activated as above but incubated for only 16 h prior to addition of Alamar Blue. Plates were read after 6 h.
Background: An ELISA detects its analyte on a solid surface through an enzyme-linked reagent.
On to `Nc1ccc(Oc2ccc(N)cc2)cc1`, for which the result was inactive.

`c1ccc2c(c1)oc1ccccc12`: the result was inactive. Turning to `CC(C)(C)C(O)(CCc1ccc(Cl)cc1)Cn1cncn1` (stereo not given), the result was inactive. On to `CS(=O)(=O)NC(=O)c1cc(Oc2ccc(C(F)(F)F)cc2Cl)ccc1[N+](=O)[O-]`, for which the AC50 (commonly the concentration at which the activity in the assay is half-maximal) was 28.6 µM (active). For the compound `[Cl-].[Cl-].[Hg+2]`, the concentration at half-maximal activity (AC50) is 34.1 µM (active). On the same count and under the same terms, the figure for `CCC[CH2][Sn]([Cl])([CH2]CCC)[CH2]CCC` is 0.148 µM (active).

On to `Nc1ccc(N=Nc2ccccc2)cc1`, for which the result was inactive. Still for that read-out and setting: for `N#CC(Br)(Br)C(N)=O` the value was “inactive”; for `c1ccc(N=Nc2ccccc2)cc1`, “inactive”.

Turning to `CN(C)c1ccc(C(=O)c2ccc(N(C)C)cc2)cc1`, the half-maximal activity concentration (AC50) was 3.34 µM (active). On to `CCNS(=O)(=O)C(F)(F)C(F)(F)C(F)(F)C(F)(F)C(F)(F)C(F)(F)C(F)(F)C(F)(F)F`, for which the outcome was inactive and the AC50 is 19.6 µM (active). Turning to `COP(=S)(OC)SCN1C(=O)c2ccccc2C1=O`, the result was inactive.

With `CNC(=O)Oc1cccc2c1OC(C)(C)C2`, the outcome was inactive.

With `O=Cc1ccco1`, the result was inactive. As for `CCCCC(CC)COC(=O)c1ccc(C(=O)OCC(CC)CCCC)c(C(=O)OCC(CC)CCCC)c1` (stereo not given), the outcome was inactive. The same measure, in the same setting: the entry for `CCN(CC)N=O` is “inactive”; for `CN(C)C(=O)Nc1ccc(Cl)cc1` it is “inactive”.

`O=P(OCCCl)(OCCCl)OCCCl`: the result was inactive.

`Cc1cccc(N)c1N`: the result was inactive. Consider `CCCCCOC(=O)c1ccccc1C(=O)OCCCCC`, for which the outcome was inactive. `c1ccc2c(c1)-c1cccc3cccc-2c13`: the result was inactive. For the compound `c1ccc(NNc2ccccc2)cc1`, the result was inactive. On to `CCCCOC(=O)c1ccccc1C(=O)OCc1ccccc1`, for which the outcome was inactive. Turning to `ClC1=C(Cl)C2(Cl)C3C(Cl)C=CC3C1(Cl)C2(Cl)Cl` (stereo not given), the half-maximal activity concentration (AC50) is 29.3 µM (active). As for `C[N+](C)(C)CC1CO1` (stereo not given), the result was inactive.

Regarding `OCCOCCO`, the outcome was inactive.

Turning to `Nc1cc(Cl)cc(C(=O)O)c1Cl`, the result was inactive. For the compound `CC(C)(C)OOC(=O)c1ccccc1`, the outcome was inactive. With `CCC12COCN1COC2`, the result was inactive. As for `CC(O)CCO` (stereo not given), the outcome was inactive. In the case of `Nc1ccc(Cc2ccc(N)cc2)cc1`, the outcome was inactive. For `CCCCCCCCCCCCCN1CC(C)OC(C)C1` (stereo not given), the result was inactive.

Consider `O=C1CCCO1`, for which the result was inactive.

Take `CCCCCCCCn1sccc1=O`: the AC50 is 15.3 µM (active). As to `CN(C)[C@@H]1C(=O)C(C(N)=O)=C(O)[C@@]2(O)C(=O)C3=C(O)c4c(O)cccc4[C@@](C)(O)[C@H]3C[C@@H]12`, the outcome was inactive. Turning to `COC(=O)Nc1nc2ccccc2[nH]1`, the half-maximal activity concentration (AC50) is 10.9 µM (active). Take `Cc1ccc([N+](=O)[O-])cc1`: the outcome was inactive. Consider `CC(C)(C)OOC(C)(C)CCC(C)(C)OOC(C)(C)C`, for which the result was inactive. On to `Cc1ccc(N)cc1`, for which the result was inactive.
